# Sampled rows, rich in hits. Any-hit rate of the full collection: about 3.6%.
# mHTT CaM bind: inhibitors of human mutant huntingtin-calmodulin interaction. P42858. AlphaScreen His-mHTT/GST-CaM binding, luminescence. inhibition, % at 15 µM. hit rate 3.6% among 190,000;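 also: 0% = both proteins with DMSO and 100% = one protein alone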
# Target sequence (P42858 whole entry, looked up, stated change not applied): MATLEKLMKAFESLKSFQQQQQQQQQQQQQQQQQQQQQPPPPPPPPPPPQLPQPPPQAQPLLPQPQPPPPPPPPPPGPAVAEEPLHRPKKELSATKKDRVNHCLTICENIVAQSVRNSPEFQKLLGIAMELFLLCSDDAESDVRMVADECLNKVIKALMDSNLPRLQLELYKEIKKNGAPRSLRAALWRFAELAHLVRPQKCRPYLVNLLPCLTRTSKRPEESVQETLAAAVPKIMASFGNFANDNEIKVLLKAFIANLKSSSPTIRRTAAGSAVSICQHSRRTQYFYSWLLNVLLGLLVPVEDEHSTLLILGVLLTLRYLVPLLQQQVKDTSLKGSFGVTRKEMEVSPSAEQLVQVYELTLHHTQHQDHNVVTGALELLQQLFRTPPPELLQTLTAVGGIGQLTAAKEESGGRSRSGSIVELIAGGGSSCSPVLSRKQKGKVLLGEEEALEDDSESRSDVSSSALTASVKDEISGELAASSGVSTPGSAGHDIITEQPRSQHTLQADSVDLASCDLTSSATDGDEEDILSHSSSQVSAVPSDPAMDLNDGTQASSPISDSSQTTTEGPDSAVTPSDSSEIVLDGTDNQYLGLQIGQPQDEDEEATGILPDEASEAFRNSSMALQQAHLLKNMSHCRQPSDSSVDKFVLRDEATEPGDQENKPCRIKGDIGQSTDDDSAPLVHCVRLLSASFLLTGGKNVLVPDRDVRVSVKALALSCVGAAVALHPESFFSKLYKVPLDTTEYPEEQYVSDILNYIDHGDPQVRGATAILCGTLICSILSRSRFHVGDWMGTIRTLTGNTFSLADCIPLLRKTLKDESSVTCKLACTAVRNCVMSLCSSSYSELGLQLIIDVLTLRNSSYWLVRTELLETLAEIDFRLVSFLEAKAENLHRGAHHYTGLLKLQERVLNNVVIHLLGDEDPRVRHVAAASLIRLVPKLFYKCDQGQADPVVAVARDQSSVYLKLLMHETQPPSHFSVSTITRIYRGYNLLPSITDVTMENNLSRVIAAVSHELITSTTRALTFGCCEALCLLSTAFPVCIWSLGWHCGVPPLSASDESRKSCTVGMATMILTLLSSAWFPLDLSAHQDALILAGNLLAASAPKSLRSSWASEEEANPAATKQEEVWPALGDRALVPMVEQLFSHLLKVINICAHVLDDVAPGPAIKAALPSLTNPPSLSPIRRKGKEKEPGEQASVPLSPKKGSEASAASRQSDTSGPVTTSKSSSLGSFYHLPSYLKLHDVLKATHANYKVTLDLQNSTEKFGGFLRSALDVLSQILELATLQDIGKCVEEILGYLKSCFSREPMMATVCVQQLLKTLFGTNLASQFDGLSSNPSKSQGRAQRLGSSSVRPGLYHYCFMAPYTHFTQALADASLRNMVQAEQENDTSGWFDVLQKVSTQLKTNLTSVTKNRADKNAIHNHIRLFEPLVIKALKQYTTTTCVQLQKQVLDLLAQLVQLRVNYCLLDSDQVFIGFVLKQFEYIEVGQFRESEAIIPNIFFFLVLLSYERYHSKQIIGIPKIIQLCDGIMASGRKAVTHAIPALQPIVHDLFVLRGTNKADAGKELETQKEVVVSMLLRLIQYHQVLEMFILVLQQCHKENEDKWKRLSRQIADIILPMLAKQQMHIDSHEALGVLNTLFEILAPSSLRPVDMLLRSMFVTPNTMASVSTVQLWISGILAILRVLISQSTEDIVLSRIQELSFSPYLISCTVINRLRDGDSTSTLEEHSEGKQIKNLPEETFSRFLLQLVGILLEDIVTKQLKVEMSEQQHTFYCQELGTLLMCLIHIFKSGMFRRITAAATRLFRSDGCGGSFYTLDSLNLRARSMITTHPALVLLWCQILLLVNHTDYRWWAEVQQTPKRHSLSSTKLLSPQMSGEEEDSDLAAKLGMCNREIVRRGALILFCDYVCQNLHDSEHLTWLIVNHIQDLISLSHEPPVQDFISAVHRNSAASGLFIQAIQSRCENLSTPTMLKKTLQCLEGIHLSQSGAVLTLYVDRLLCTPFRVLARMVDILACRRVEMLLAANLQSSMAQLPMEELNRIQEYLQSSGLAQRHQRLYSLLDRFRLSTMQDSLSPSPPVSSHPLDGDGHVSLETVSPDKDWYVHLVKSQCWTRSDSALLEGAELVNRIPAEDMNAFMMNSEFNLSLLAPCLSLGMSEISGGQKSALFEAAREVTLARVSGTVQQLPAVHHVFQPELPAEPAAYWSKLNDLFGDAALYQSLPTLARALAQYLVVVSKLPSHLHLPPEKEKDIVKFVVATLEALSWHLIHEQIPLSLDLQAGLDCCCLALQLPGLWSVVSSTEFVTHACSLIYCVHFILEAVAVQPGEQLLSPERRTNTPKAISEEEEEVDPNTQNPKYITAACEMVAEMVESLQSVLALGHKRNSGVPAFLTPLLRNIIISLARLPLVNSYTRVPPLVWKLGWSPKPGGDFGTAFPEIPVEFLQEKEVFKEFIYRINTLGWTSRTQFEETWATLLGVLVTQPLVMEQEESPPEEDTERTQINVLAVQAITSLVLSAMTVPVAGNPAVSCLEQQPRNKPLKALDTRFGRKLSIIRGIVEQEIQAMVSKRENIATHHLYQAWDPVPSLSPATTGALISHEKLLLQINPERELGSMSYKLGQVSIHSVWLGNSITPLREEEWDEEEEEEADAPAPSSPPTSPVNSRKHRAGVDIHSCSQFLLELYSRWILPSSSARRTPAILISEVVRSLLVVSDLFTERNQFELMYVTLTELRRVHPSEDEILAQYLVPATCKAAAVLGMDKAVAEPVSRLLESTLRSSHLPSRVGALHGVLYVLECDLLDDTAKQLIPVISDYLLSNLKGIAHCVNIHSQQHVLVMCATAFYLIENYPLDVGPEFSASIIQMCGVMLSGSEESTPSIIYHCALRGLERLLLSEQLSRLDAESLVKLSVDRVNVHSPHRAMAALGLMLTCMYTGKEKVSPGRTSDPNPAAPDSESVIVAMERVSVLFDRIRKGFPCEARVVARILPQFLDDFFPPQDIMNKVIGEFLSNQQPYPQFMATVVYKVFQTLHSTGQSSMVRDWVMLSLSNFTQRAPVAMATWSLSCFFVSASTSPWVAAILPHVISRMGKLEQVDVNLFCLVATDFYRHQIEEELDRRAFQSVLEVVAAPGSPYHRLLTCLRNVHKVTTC
# Pf apPOL block: Pf-apPOL DNA polymerase inhibition; Recombinant Pf-apPOL, molecular beacon fluorescence, 1.5 h; inhibition, % at 10 µM; hit rate 0.25% among 210,000; AID 1794808
# Numbers without * were called inactive; . = no result given. Rule as the data show it: active = inhibition above about 50%; inactive = the rest.
SMILES,mHTT CaM bind,Pf apPOL block
O=C(C=Cc1cccs1)Oc1c(Cl)cccc1Cl,.,4
Cc1nc(C2CCCN2S(=O)(=O)Cc2cccc(F)c2)n[nH]1 (stereo unspecified),-7,4
CCOc1ccc(N=c2scc(-c3ccc(Br)cc3)n2CCO)cc1,19,-4
O=C(CCCc1ccccc1)N1CCCn2nc(-c3cccs3)cc2C1,-4,-8
O=C(NCc1cnccn1)c1ccnc(N2CCNC(c3ccccc3)C2)c1 (stereo unspecified),70*,1
CCOc1ccccc1NS(=O)(=O)c1ccc2[nH]c3c(c2c1)CCCC3,26,-3
Cc1ccc(I)cc1S(=O)(=O)n1nnc2ccccc21,2,-2
O=C1C=C(c2ccccc2)C(=O)C=C1Cl,.,50*
CCCCC[C@H](C)N1C[C@@H](COCc2ccccc2)Oc2cc(N3CC[C@H](O)C3)ccc2S1(=O)=O,88*,-8
Cc1ccnc(Nc2nc(-c3ccccc3)cs2)c1,-3,-3
CC(=O)Nc1ccc(NC(=O)c2c(-c3ccccc3Cl)noc2C)cc1,0,8
Cc1ccc(C(Nc2ccccn2)c2ccc3ccc(C)nc3c2O)cc1 (stereo unspecified),72*,-12
CN1CCN(C(=O)C2CC(=O)N(c3ccc4c(c3)CCN4C(=O)C3CC3)C2)CC1 (stereo unspecified),0,2
CCCCOc1ccc(-c2nc(C=Nc3ccc(I)cc3)c(O)o2)cc1,0,1
Fc1ccc(C2Oc3ccc(Cl)cc3C3CC(c4ccco4)=NN32)cc1F (stereo unspecified),82*,-17
O=C(Nc1ccccc1[N+](=O)[O-])c1cc(S(=O)(=O)NC2CCCCC2)c(Cl)cc1Cl,58*,-4
CC(C)(C)C1CCc2onc(C(=O)Nc3cc(Cl)ccc3O)c2C1 (stereo unspecified),61*,-5
O=c1c2cn[nH]c2nc(SCc2cccnc2)n1-c1ccc(Cl)cc1,10,-5
CC1Cc2c(NC(=O)c3ccc(Br)o3)nn(C)c2NC1=O (stereo unspecified),52*,0
CC(C(=O)Nc1nc2ccccc2s1)N1C(=O)c2ccccc2C1=O (stereo unspecified),9,6
CC1=CC(=O)C(Br)=CC1=NS(=O)(=O)c1ccc(C)cc1,64*,-9
Cc1ccc(C(=O)N2CCc3nc(-c4ccccc4)ncc3C2)cc1C,0,-1
CCC1=NN(C(=O)c2ccncc2)C(O)(c2ccc(Br)cc2)C1 (stereo unspecified),42,-2
CC1CCN(C(=O)CSc2cn(Cc3ccccc3Cl)c3ccccc23)CC1,58*,-5
OC(CN1CCNCC1)Cn1c2ccccc2c2cc(Br)ccc21 (stereo unspecified),51*,-2
SMILES,mHTT CaM bind,Pf apPOL block
CC(=O)N(C)CC(=O)N1N=C(c2ccc(C)c(C)c2)CC1c1ccc(F)cc1 (stereo unspecified),39,0
CCN1CCN(C(=O)c2ccc(-c3cccs3)nc2)CC1,-4,-9
O=C(CN1C(=O)C(c2ccccc2)=NC12CCCC2)Nc1ccc(F)c(F)c1,5,-10
COc1ccc(-c2c3c(=O)n(C)c(=O)n(C)c3cn2C2CCCCC2)cc1,33,67*
COc1ccccc1N=Cc1c(C)[nH]n(-c2ccccc2)c1=O,41,-5
COC1CCN(C(=O)Nc2ccccc2C)CC1,-2,1
Brc1ccc2c(c1)OCCOCCOc1ccc(Br)cc1OCCO2,-12,2
OC(CSCc1cccc(C(F)(F)F)c1)C(O)CSCc1cccc(C(F)(F)F)c1 (stereo unspecified),100*,.
C=CCNc1nc(-c2c(C)nc3ccccn23)cs1,9,14
O=C(CCCN1C(=O)c2cccnc2C1=O)NC(c1ccccc1)c1ccccc1,10,-30
COc1ccc(-n2cc(C(=O)N3CCCC3)nn2)cc1,-6,-2
COc1ccc(-n2nc(C(=O)NCC(=O)N(C)Cc3ccccc3)c3ccccc3c2=O)cc1,66*,0
Cc1ccnc(NC(=O)Nc2ccc(F)cc2)c1,-1,-8
Cc1ccc(F)c(NC(=O)Nc2cccc(Cl)c2)c1,-8,1
O=C(CSc1cccs1)Nc1nccs1,-1,.
C=CCN1C(=O)C2(Oc3ccccc3C3CC(c4ccccc4)=NN32)c2ccccc21 (stereo unspecified),7,0
COc1ccc(-c2noc(C3CCCN3C(=O)NCc3ccc(C)cc3)n2)cc1 (stereo unspecified),-3,-2
CC(=O)c1cccc(NC(=O)N2CC(C)C(c3nc(-c4ccncc4)no3)C2)c1 (stereo unspecified),-6,-4
C[C@@H]1CC=C[C@H]2[C@H]1C(=O)N(Cc1ccccc1)[C@H]2c1ccoc1,15,1
COc1ccc(Nc2nc(Cl)nc(Nc3cccc([N+](=O)[O-])c3)n2)cc1,78*,-1
CCCN1CCN(c2ncc3c(n2)CCN(Cc2ccc(Br)cc2)C3)CC1,32,-4
O=C(Cn1nnc2ccccc21)c1ccc([N+](=O)[O-])cc1,5,2
Cn1c(/C(C#N)=C/c2ccc(O)c([N+](=O)[O-])c2)nc2ccccc21,17,-11
Cc1cc(C2CCCN2C(=O)c2cc(C(C)C)no2)no1 (stereo unspecified),-4,5
CN(C)C=CC=C1CCCC1=O,.,89*
SMILES,mHTT CaM bind,Pf apPOL block
CCc1[nH]nc(-c2ccc(F)c(F)c2)c1NC(=O)COC,97*,-3
Cc1ccccc1C1=N/C(=C\c2sccc2C)C(=O)O1,20,1
O=[N+]([O-])c1cc([N+](=O)[O-])c2cccnc2c1Nc1ccc(N2CCOCC2)cc1,56*,-2
COc1ccc(C(O)Cc2nc3ccccc3n2C)cc1 (stereo unspecified),1,-6
CCOc1ccccc1NC(=O)N1CCC2(CC1)Nc1ccccc1-n1cccc12,21,-7
Cc1ccccc1C1C=C(c2cccs2)Nc2ncnn21 (stereo unspecified),2,0
COc1ccc(-c2csc(Nc3ccc(C)cn3)n2)cc1,10,-1
CCOc1ccc(C(O)c2nccn2C)cc1 (stereo unspecified),-2,1
CCCOc1ccc(C(Nc2ccccn2)c2ccc3cccnc3c2O)cc1 (stereo unspecified),97*,-7
Cc1nnc(C)c2c(C)n(-c3ccc4ncccc4c3)c(C)c12,25,-10
COc1ccccc1OCC(=O)Nc1ccccc1[N+](=O)[O-],1,-2
Cc1ccc2[nH]cc(CCN3CC(C(=O)Nc4ccc(F)cc4)CC3=O)c2c1 (stereo unspecified),10,1
O=C(/C=C/c1ccco1)c1cccs1,79*,11
CCOC(=O)c1c(C)nn(-c2ccc(N3C(=O)CCC3=O)cc2)c1C,.,-4
Clc1ccc(OC2=C(c3ccccc3)N3CCN=C3S2)cc1,60*,0

# High-throughput results from PubChem BioAssay.
